The values below come from PubChem BioAssay (Tox21).

Assay [1] in a line: qHTS assay to identify small molecule agonists of the vitamin D receptor (VDR) signaling pathway - cell viability counter screen (AID 743224). Note: series mostly up to about 63 µM; % is set by controls: 0 for no effect and ±100 for the full control effect; nearly all actives have a fitted effect of over 50% in size. In outline: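 Counter screen run in the same wells as the VDR-bla reporter assay: CellTiter-Glo luminescence, 30 min at room temperature, after 16 h compound treatment at 37C of cells pre-plated for 4 h.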
Background: qHTS replaces the single test concentration by a dilution series.

Assay [2] in a line: qHTS assay to identify small molecule antagonists of the vitamin D receptor (VDR) signaling pathway - cell viability counter screen (AID 743225). Note: % is set by controls: 0 for no effect and ±100 for the full control effect; nearly all actives have a fitted effect of over 50% in size. In short, it runs like this:
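Cells (VDR-UAS-bla HEK 293T) are plated, rested 4 h at 37C, dosed with compound and 3 nM final 1-alpha,25-dihydroxy vitamin D3, and incubated 16 h. Viability is taken from CellTiter-Glo luminescence in the reporter wells.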

Assay [3] in a line: qHTS assay to identify small molecule agonists of the NFkB signaling pathway - cell viability counter screen (AID 1159515; calls by dose curve; note: series mostly up to about 61 µM; % is set by controls: 0 for no effect and ±100 for the full control effect; nearly all actives have a fitted effect of over 55% in size). In short, it runs like this: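 Read by CellTiter-Glo luminescence (30 min, room temperature) in the wells also used for the beta-lactamase FRET read. ME-180 NFkB-bla cells at 2,000 per well were plated overnight, then exposed to compound for 5 hr at 37 C.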

The nature of assay [4]: qHTS assay to identify small molecule agonists of the endoplasmic reticulum stress response signaling pathway (AID 1159516; active = well fitted activation curve with a large enough effect in the signal ratio in the repeat runs, not every such curve was filed as active; the % refers to the signal ratio; note: % is set by controls: 0 for no effect and ±100 for the full control effect). In outline:
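Ratiometric FRET readout (405 nm excitation; 460 and 530 nm emission) of a beta-lactamase gene driven by the ER stress response element, after 2 hr substrate loading. HeLa ESRE-bla cells were seeded overnight and treated with compounds for only 5 hr at 37 C.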

Assay [5] can be described thus: qHTS assay to identify small molecule antagonists of the retinoid-related orphan receptor gamma (ROR-gamma) signaling pathway - cell viability counter screen (AID 1159520). Note: % is set by controls: 0 for no effect and ±100 for the full control effect; nearly all actives have a fitted effect of over 50% in size. In short, it runs like this: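 Tet-on ROR gamma CHO cells (1,000/well) were plated 4 hr, given compounds in DMSO for 2 hr at 37 C, then induced with 1 uM final doxycycline for 16 hr. Viability was read as ATP by CellTiter-Glo luminescence after 30 min.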

The target of assay [6] is Nuclear receptor ROR-gamma (Homo sapiens) (UniProt P51449). Nature of the assay: qHTS assay to identify small molecule antagonists of the retinoid-related orphan receptor gamma (ROR-gamma) signaling pathway (AID 1159521; note: nearly all actives have a fitted effect of over 50% in size; note: potency is the fitted concentration of half-maximal effect). In outline:
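RORγ antagonism is scored from reduced reporter luminescence in Tet-on CHO cells. Induction used 1 uM final doxycycline hyclate for 16 h at 37 C, following a 2 h compound exposure.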

Assay [7] in a line: qHTS assay to identify small molecule agonists of the AP-1 signaling pathway - cell viability counter screen (AID 1159525; calls by dose curve; note: nearly all actives have a fitted effect of over 55% in size). In short, it runs like this:
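Each titration point was normalised to DMSO and tetra n-octyl ammonium bromide controls. The read was Cell Titer Glo luminescence after 30 min at RT, following 5 h compound exposure of ME-180 AP-1-bla cells at 37 °C.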

The nature of assay [8]: qHTS assay to identify small molecule agonists of the AP-1 signaling pathway (AID 1159526; calls by dose curve; note: % is set by controls: 0 for no effect and ±100 for the full control effect).
The target of assay [9] is Retinoic acid receptor RXR-alpha (Homo sapiens) (UniProt P19793). Briefly: qHTS assay to identify small molecule agonists of the RXR signaling pathway (AID 1159527; calls by dose curve; note: % is set by controls: 0 for no effect and ±100 for the full control effect; nearly all actives have a fitted effect of over 35% in size). In short, it runs like this:
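qHTS of the Tox21 10K library in GeneBLAzer RXR-alpha HEK 293T cells carrying a beta-lactamase reporter […]; 16 hr treatment, 9-cis retinoic acid as agonist control, FRET read-out.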

The nature of assay [10]: qHTS assay to identify small molecule agonists of the RXR signaling pathway - cell viability counter screen (AID 1159529). In outline: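 Cell viability is measured by CellTiter-Glo luminescence, 30 min at room temperature, in wells already read for beta-lactamase. Engineered HEK 293T cells (RXR-alpha-UAS-bla) are dosed 16 hr at 37 C. Tetraoctyl ammonium bromide serves as positive control.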

Assay [11] can be described thus: qHTS assay to identify small molecule antagonists of the retinoid acid receptor (RAR) signaling pathway - cell viability counter screen (AID 1159551). Note: % is set by controls: 0 for no effect and ±100 for the full control effect; nearly all actives have a fitted effect of over 35% in size. In short, it runs like this: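 Cytotoxicity counter screen: ATP content quantified by CellTiter-Glo luminescence in C3RL4 cells treated 6 hr at 37 C with compound and retinol (1 uM final). Cells plated at 1,000/well and cultured overnight before dosing.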

A short description of assay [12]: qHTS assay to identify small molecule agonists of the endoplasmic reticulum stress response signaling pathway - cell viability counter screen (AID 1159517; calls by dose curve). In outline:
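Cytotoxicity of test compounds toward ESRE-bla HeLa cells was assessed after 5 hr exposure. The luminescent CellTiter-Glo signal was measured 30 min after reagent addition.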

The nature of assay [13]: qHTS assay to identify small molecule agonists of the retinoic acid receptor (RAR) signaling pathway (AID 1159553). Note: % is set by controls: 0 for no effect and ±100 for the full control effect. In outline:
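Luminescence was measured 30 min after luciferase reagent addition at room temperature. Before that, C3RL4 reporter cells (1,000 per well, plated overnight) were treated with compound for 6 hr at 37 C and 5% CO2.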

Assay [14] in a line: qHTS assay to identify small molecule antagonists of the estrogen related receptor (ERR) signaling pathway - cell viability counter screen (AID 1224818).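 Note: series mostly up to about 46 µM; viability measured after 17.5 h of compound exposure; % is set by controls: 0 for no effect and ±100 for the full control effect.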 In outline:
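Cytotoxicity counter screen: fluorescence from CellTiter-Fluor, added after 17.5 h compound exposure at 37 C and read 30 min later. ERR cell line seeded at 2,000 cells/well, preincubated 6 h before dosing.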

Assay [15] can be described thus: qHTS assay to identify small molecule antagonists of the estrogen related receptor (ERR) signaling pathway (AID 1224819). In outline: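 LOPAC library screened for antagonism as reduced One-Glo luminescence in ERR reporter cells (2,000/well). Compounds were added after 6 h pre-incubation and left 18 h at 37C; reading followed a 30 min room-temperature reagent step.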

A short description of assay [16]: qHTS assay to identify small molecule agonists of the estrogen related receptor (ERR) signaling pathway (AID 1224820). Note: % is set by controls: 0 for no effect and ±100 for the full control effect. In outline:
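Following a 6 h settling period, 2,000 ERR cells per well receive DMSO-dissolved compounds by pin tool and incubate 18 h at 37 C; agonist activity is scored from One-Glo luminescence read 30 min post-addition.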

Assay [17] deals with estrogen-related receptor alpha (ERRalpha) with PGC-1alpha coactivator, human. Nature of the assay: qHTS assay to identify small molecule antagonists of the estrogen related receptor signaling pathway with the pleiotropic PPARgamma coactivator (PGC) (AID 1224821; calls by dose curve). In outline:
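Screening used NTP's PGC/ERR cells, dosed via pin tool with compound in DMSO alongside positive and negative controls. After 18 h at 37 C, One-Glo reagent sat 30 min at room temperature before luminescence detection.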

Assay [18] in a line: qHTS assay to identify small molecule antagonists of the estrogen related receptor signaling pathway with the pleiotropic PPARgamma coactivator (PGC) cell viability counter screen (AID 1224822). In outline: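 Viability counter-screen read by fluorescence intensity after 30 min with CellTiter-Fluor at 37 C; PGC/ERR reporter cells were exposed to compounds for 17.5 h at 37 C following a 6 h preincubation.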

Assay [19] can be described thus: qHTS assay to identify small molecule agonists of the estrogen related receptor signaling pathway with the pleiotropic PPARgamma coactivator (PGC) (AID 1224823). Note: % is set by controls: 0 for no effect and ±100 for the full control effect. In outline: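 In this quantitative high-throughput screen, an 18 h, 37 C treatment of PGC/ERR cells with compounds in DMSO preceded a One-Glo luminescence read taken after 30 min at room temperature.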

Assay [20] in a line: qHTS assay to identify small molecule antagonists of the retinoic acid receptor (RAR) signaling pathway (AID 1159552). In outline: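 Quantitative HTS in C3RL4 RARE-luciferase reporter cells. Compounds were added with 1 uM (final) retinol; luminescence was read after 6 hr.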

Inconclusive results are not listed. Calls of active or inactive are those of the source. Unless noted, calls come from the whole dose curve; as a rule, active = well fitted curve in the direction sought with a large enough effect in the repeat runs; inconclusive = weak or mixed curves; inactive = no such curve, though single readings can be large; an effect the other way counts as inactive or inconclusive.

Retinoic acid receptor RXR-alpha (Homo sapiens), sequence (P19793 whole entry, looked up): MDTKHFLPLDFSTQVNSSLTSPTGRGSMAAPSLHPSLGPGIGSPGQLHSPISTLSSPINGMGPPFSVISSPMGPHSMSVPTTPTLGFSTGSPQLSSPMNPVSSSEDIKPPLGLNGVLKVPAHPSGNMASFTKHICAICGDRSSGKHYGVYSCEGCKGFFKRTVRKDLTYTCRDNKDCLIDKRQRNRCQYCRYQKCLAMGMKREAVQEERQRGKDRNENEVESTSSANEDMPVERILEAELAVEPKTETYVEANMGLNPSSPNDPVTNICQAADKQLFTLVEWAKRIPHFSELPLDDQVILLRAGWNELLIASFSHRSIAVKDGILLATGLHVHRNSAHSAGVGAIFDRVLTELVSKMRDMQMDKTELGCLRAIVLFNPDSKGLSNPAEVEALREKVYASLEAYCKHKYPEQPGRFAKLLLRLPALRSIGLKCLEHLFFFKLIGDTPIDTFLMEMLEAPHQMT

Regarding `COCCOCC(OC)OC`, the outcome in [1], in assay [2], in assay [3], in assay [4], in assay [5] and in [7] was inactive. The compound was called inactive in assay [8] and in assay [11]. Further, the Potency result in assay [6], in assay [9] and in [10] was “inactive” in each case.

Take `CCCCCCCCCCOc1cc2c(=O)c(C(=O)OCC)c[nH]c2cc1OCC`: the activity change, negative = cytotoxicity was -0.151% [at 5.95 µM] (inactive) in assay [1], -7.49% [at 6.95 µM] (inactive) in [12], -0.18% [at 6.97 µM] (inactive) in assay [10] and 1.07% [at 8.39 µM] (inactive) in assay [11]. For the same compound, the viability change, negative = cytotoxic was -0.675% [at 6.95 µM] (inactive) in assay [2] and 15.6% [at 6.97 µM] (inactive) in assay [7]. Besides, the activity, negative = cytotoxic in assay [3] is 6.37% [at 6.95 µM] (inactive). The values for the activation in assay [4], in assay [8] and in assay [9] were 2.24% [at 6.95 µM] (inactive), 9.42% [at 6.97 µM] (inactive) and -0.304% [at 6.98 µM] (inactive), respectively. Further, the activity change, negative = inhibition in assay [6] was 36.6% [at 8.39 µM] (inactive).

Consider `CN1C(C)(C)CC(O)CC1(C)C`, for which the result in assay [1], in assay [3], in [4], in assay [5], in assay [7] and in assay [8] was inactive. The result in [11] was inactive. Besides, the Potency entry in [6], in [9] and in assay [10] was “inactive” throughout.

Regarding `Nc1ccn([C@@H]2O[C@H](CO)[C@@H](O)[C@@H]2O)c(=O)n1`, the compound was classed as inactive in assay [1], in [2], in [3], in assay [4], in assay [12] and in assay [7]. Also, the compound was called inactive in assay [8], in [11], in assay [14], in assay [15], in assay [16] and in [17]. For the same compound, the call in [18] and in assay [19] was inactive. Besides, the Potency in [6] is 8.63 µM (active). Also, the Potency result in assay [9], in assay [10] and in assay [13] was “inactive” in each case.

Regarding `CC(=O)N[C@H]1[C@H]([C@H](O)[C@H](O)CO)OC(C(=O)O)=C[C@@H]1N=C(N)N`, the compound was classed as inactive in [1], in assay [2], in assay [3], in assay [4], in assay [5] and in assay [7]. Also, the compound was classed as inactive in [8] and in assay [11]. The Potency entry in [6], in assay [9] and in assay [10] was “inactive” throughout.

Consider `CC(C)C1CCC(O)CC1` (stereo unspecified), for which the result in assay [1], in [2], in assay [3], in assay [4], in [5] and in assay [7] was inactive. The call in assay [8] and in assay [11] was inactive. Moreover, the Potency entry in assay [6], in [9] and in assay [10] was “inactive” throughout.

`CCCCCC(C)N` (stereo unspecified): the outcome in [1], in assay [2], in [4], in assay [5], in [7] and in assay [8] was inactive. In addition, in assay [11], the compound was classed as inactive. Further, the Potency entry in assay [6], in assay [9] and in assay [10] was “inactive” in each case.

For the compound `CCOC(=O)c1cnc2c(cnn2CC)c1NN=C(C)C`, the outcome in assay [1], in assay [2], in [4], in assay [12], in [5] and in [7] was inactive. Further, the compound was classed as inactive in [8], in assay [11], in assay [14] and in assay [18]. For the same compound, the Potency result in assay [6], in assay [9] and in assay [10] was “inactive” in each case.

With `Cc1nc2ccc(CN(C)c3ccc(C(=O)N[C@@H](CCC(=O)O)C(=O)O)s3)cc2c(=O)[nH]1`, the outcome in assay [1], in [2], in assay [4], in assay [12], in assay [5] and in assay [7] was inactive. Further, the outcome in [8] and in assay [11] was inactive. Further, the Potency entry in [6], in [9] and in assay [10] was “inactive” in each case.

For `C=CC(=O)OCCCl`, the call in [1], in [4], in assay [5], in assay [8] and in [11] was inactive. Further, the Potency entry in [6], in assay [9], in assay [10], in assay [20] and in assay [13] was “inactive” in each case.
